Laboratory results as given in PubChem BioAssay (NCI).
The panel holds about 83,000 compounds, 20% with a hit somewhere; the sample as a whole holds those more often.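 Treatment: one concentration, 48 hours, 96-well format. Scoring: percent growth, with anything below 10 considered active.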 The source made the active and inactive calls.

Test system: NCI-H460 lung
Assay: NCI-60 one-dose screen, 48 h (100 = growth as untreated, 0 = no growth, -100 = all killed)
Conditions: 10 µM

Row | Structure (SMILES) | growth
1 | Cc1cc(Cl)nc(N(CCCNc2ccnc3cc(Cl)ccc23)Cc2cccs2)n1 | 7.09% (active)
2 | COc1cc(Cl)cc(-c2nn(-c3cccc(NC(=O)Nc4cc(C(F)(F)F)cc(C(F)(F)F)c4)c3)cc2-c2ccncc2)c1 | 0.241% (active)
3 | CN(C)CCNC(=O)c1cccn2c(=O)c3cc4ccccc4cc3nc12 | -31.7% (active)
4 | CC12O[C@H](C[C@@H](O)[C@H]1O)n1c3ccccc3c3c4c(c5c6ccccc6n2c5c31)C(=O)N(CCCN)C4=O | 10.4% (inactive)
5 | CCCCCCCC(C)NCCO (stereo unspecified) | 106% (inactive)
6 | Cc1cc(N(CCCNc2ccnc3cc(Cl)ccc23)Cc2ccc3c(c2)OCO3)nc(N2CCOCC2)n1 | 20.2% (inactive)
7 | COc1cc(-c2nnc(-c3c(-c4ccc(F)cc4)nc4ccccn34)o2)cc(OC)c1OC | 52.5% (inactive)
8 | COc1ccc2c(c1)/C(=C\c1c[nH]c3ccc(OC)cc13)C(=O)N2 | 53.2% (inactive)
9 | NC(=O)CC1(c2ccccc2)CCCCC1 | 104% (inactive)
10 | COc1ccc(-c2nc3sccn3c2-c2nc3c([nH]2)C(=O)c2ccccc2C3=O)cc1 | 91.3% (inactive)
11 | Fc1ccc(-c2nnc(-c3c(-c4ccc(F)cc4)nc4ccccn34)o2)cc1 | 70% (inactive)
12 | CCN1CCCC1CNC(=O)c1ncc(-c2ccc(C(F)(F)F)cc2)c(NC2CCCCCC2)n1 (stereo unspecified) | 80.4% (inactive)
13 | Cc1ccc(Nc2cc(C)nc(NCCCNc3ccnc4cc(Cl)ccc34)n2)cc1 | -45.4% (active)
14 | Cn1c([N+](=O)[O-])cnc1/C=C1\Oc2ccccc2C1=O | -39.5% (active)
15 | CC12O[C@H](C[C@@H](OC(=O)c3ccccc3)[C@H]1O)n1c3ccccc3c3c4c(c5c6ccccc6n2c5c31)C(=O)NC4=O | 79.6% (inactive)
16 | COc1ccc(-c2nc3ncccn3c2-c2nnc(-c3ccc(F)cc3)o2)cc1 | 101% (inactive)
17 | Nc1ccc2c(c1)C1(CCC2)NC(=O)NC1=O (stereo unspecified) | 103% (inactive)
18 | COc1cc(OC)cc(-c2cncn2-c2ccc(-c3nc4cc(OC)cc(OC)c4s3)cc2)c1 | 51.3% (inactive)
19 | Clc1ccc2c(NCCCNc3nccc(Nc4ccc(Br)cc4)n3)ccnc2c1 | -45.9% (active)
20 | O=C(Nc1cccc(Br)c1)c1cc(=O)[nH]c2ccccc12 | 105% (inactive)
21 | COc1cc(Nc2ccnc(NCCCNc3ccnc4cc(Cl)ccc34)n2)cc(OC)c1 | -4.19% (active)
22 | CN1CCC(CNc2cc(C3(C(=O)Nc4cc(C(=O)Nc5ccc(Cl)c(C(F)(F)F)c5)ccc4F)CC3)ncn2)CC1 | 3.98% (active)
23 | N#Cc1c(C#N)c(SSc2c(C#N)c(C#N)c(N)n2-c2ccccc2)n(-c2ccccc2)c1N | 120% (inactive)
24 | Clc1ccc(Nc2ccnc(NCCNc3ccnc4cc(Cl)ccc34)n2)cc1 | 7.77% (active)
25 | Cc1cc(N(CCCNc2ccnc3cc(Cl)ccc23)Cc2ccc3c(c2)OCO3)nc(N2CCCCC2)n1 | -30.8% (active)
26 | CCCCN(CCCC)c1cc(C(=O)CCCCCN)c2ccccc2n1 | 31.8% (inactive)
